High-throughput results (PubChem BioAssay)
Shown are actives, neighbours in structure and some others; about 7.3% of the full set was active somewhere.
Rab9 prom act = qHTS Assay for Rab9 Promoter Activators | Huh7 Rab9 promoter-luciferase reporter, luminescence, 24 h | Potency, µM (doses to about 9.22 µM), inactives show top-dose activation, negative = inhibition, actives largely listed as activators | 2.8% of 320,000 active | AID 485297, 2010; further: % of control where 0% means no effect; nearly all actives have a fitted effect of over 60% in size
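Huh7 cells stably carrying a Rab9 promoter-luciferase reporter, 1500 cells per well in OP-MEM I with 10% FBS, treated with compound 24 hours at 37C. Luciferase activity read by luminescence after 10 minutes with Amplite reagent.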
ELG1 genotox = qHTS screen for small molecules that induce genotoxicity in human embryonic kidney (HEK293T) cells expressing luciferase-tagged ELG1. HEK293T ELG1-luciferase reporter, luminescence, 16 h. Potency, µM (titrated, usually from 46 µM), inactives show at the highest dose activity change, positive = activation, usual class: activators. 1.3% of 330,000 active; further: % of control where 0% means no effect; nearly all actives have a fitted effect of over 60% in size
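HEK293T cells expressing luciferase-tagged ELG1 were treated with compound or DMSO for 16 hr at 37°C. Luciferase activity was then read after 30 min with ONE-Glo at room temperature; rising signal flags genetic stress.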
NPC1 prom act = qHTS Assay for NPC1 Promoter Activators; AID 485313, 2010; 2.4% of 320,000 active; Huh7 NPC1 promoter luciferase reporter, 24 h; Potency, µM (top dose mostly 9.22 µM), for the others: at the highest dose activation, usual class: activators; further: % of control where 0% means no effect; nearly all actives have a fitted effect of over 60% in size
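Luciferase expression driven by the NPC1 promoter was measured in stably transfected Huh7 cells after a 24 h compound incubation, using a luciferase reagent and a luminescence read.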
FLuc counter = qHTS profiling assay for firefly luciferase inhibitor/activator using purifed enzyme and Km concentrations of substrates (counterscreen for miR-21 project); Luciferin 4-monooxygenase (Photinus pyralis), P08659; purified FLuc, Km substrates, luminescence inhibition; Potency, µM (titrated, usually from 57.5 µM), inactives show at the top dose activity change, negative = inhibition, actives largely listed as inhibitors; 6.9% of 360,000 active; AID 588342, 2011;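 further: plate controls were vehicle for no effect and reference inhibitor for full effect; nearly all actives have a fitted effect of over 55% in size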
Target sequence (P08659 whole entry, looked up): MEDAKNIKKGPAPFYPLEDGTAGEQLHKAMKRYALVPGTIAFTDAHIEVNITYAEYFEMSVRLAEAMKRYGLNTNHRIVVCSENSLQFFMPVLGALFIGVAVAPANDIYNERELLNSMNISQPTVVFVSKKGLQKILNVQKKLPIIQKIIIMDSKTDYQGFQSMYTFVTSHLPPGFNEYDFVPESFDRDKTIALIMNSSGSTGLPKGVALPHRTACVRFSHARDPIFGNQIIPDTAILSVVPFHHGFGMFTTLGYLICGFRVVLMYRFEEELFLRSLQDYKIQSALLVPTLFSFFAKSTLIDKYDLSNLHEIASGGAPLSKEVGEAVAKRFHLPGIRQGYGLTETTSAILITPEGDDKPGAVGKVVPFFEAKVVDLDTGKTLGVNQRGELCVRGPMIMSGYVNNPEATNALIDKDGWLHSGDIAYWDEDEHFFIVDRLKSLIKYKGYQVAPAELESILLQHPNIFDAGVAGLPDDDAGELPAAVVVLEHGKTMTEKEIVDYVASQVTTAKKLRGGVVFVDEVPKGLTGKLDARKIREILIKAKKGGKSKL
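Purified P. pyralis luciferase, 10 nM final, with Km-level 10 uM D-luciferin and 10 uM ATP in 50 mM Tris acetate pH 7.5, 10 mM Mg acetate, 0.01% Tween-20, 0.05% BSA; 6-point qHTS titration about 60 µM downward; luminescence read.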
p53 reactivator = qHTS assay for re-activators of p53 using a Luc reporter; H1299 p53-A138V BP100-luciferase reporter, luminescence, 24 h; Potency, µM (highest dose often 92.2 µM), for the others: top-dose activity change, positive = activation, actives largely listed as activators; 0.063% of 320,000 active; AID 504706, 2011; further: % of control where 0% means no effect; nearly all actives have a fitted effect of over 45% in size
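p53-null H1299 cells stably carrying temperature-sensitive p53-A138V and a BP100-luciferase reporter were pinned with compounds (4-point, 1:5 series) and held 24 hrs at 37 deg C. Luminescence was read 10 min after detection reagent.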
SMN2 splice up = qHTS Assay for Enhancers of SMN2 Splice Variant Expression. AID 1458, 2008. 2.8% of 210,000 active. HEK293 SMN2-luciferase splicing reporter, luminescence, 30-36 h. Potency, µM (highest dose often 46.1 µM), inactives show at the top dose activity change, positive = activation, most hits filed as activators; further: % of control where 0% means no effect; nearly all actives have a fitted effect of over 55% in size
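HEK293 cells carry an SMN2 […]–luciferase reporter in which exon 7 inclusion puts luciferase in frame. Cells were plated 10-12 h before compound addition, then incubated 30-36 h at 37C. ONE-Glo luminescence was read; sodium butyrate at 4.5 mM final served as control.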
* = called active by the depositor; ? = inconclusive; / = no result given; [ ] = another dose, or the depositor's remark. The call rests on the fitted dose curve; in most records, active means well fitted curve in the direction sought with a large enough effect; inconclusive means small, poorly fitted or top-dose-only effect, or another doubt; inactive means no such curve, though single readings can be large; an effect the other way counts as inactive or inconclusive. Potency means the concentration at half of the fitted maximal effect.

SMILES | Rab9 prom act | ELG1 genotox | NPC1 prom act | FLuc counter | p53 reactivator | SMN2 splice up
NS(=O)(=O)c1ccc(NC(=O)CSC2CCCCC2)cc1 | ? | 6% | 7% | -12% | 6% | -11%
O=C(Nc1nc2ccccc2s1)c1ccc(F)cc1 | 0.32µM* | 2.6µM* | 0.71µM* | 1.1µM* | 3% | /
COc1ccc2c(c1)O[C@@H]1c3ccc(OC)cc3OCC21 (stereo partly specified) | / | / | / | / | / | -6%
Cc1ccccc1NC(=O)c1cnc2ccccn2c1=O | 0.79µM* | ? | ? | 0.76µM* | ? | ?
COc1ccc(/C=C/C(=O)c2ccc3c(c2)OCCO3)cc1[N+](=O)[O-] | -5% | 0% | 2% | 6.7µM* | 4% | 1%
COc1ccc(-c2nc3ccccc3s2)cc1NC(=O)COc1cccc(C)c1 | / | / | / | ? | / | 2.8µM*
O=C(NCc1ccc2c(c1)OCO2)c1cc(-c2ccc(Cl)cc2Cl)on1 | 0% | -4% | 2% | 12µM* | 8% | -4%
Cc1ccccc1C(=O)N1CCC(C(=O)NC2CCCC2)CC1 | -6% | -1% | 1% | 1% | 3% | /
CCCc1nc2ccc(NC(=O)c3ccco3)cc2c(=O)n1Cc1ccc(Cl)cc1 | 9% | -7% | 7% | -16% | 6% | -8%
CCc1cccc(C)c1NC(=O)Cn1cc2c(n1)CCCC2 | / | / | / | -1% | / | -18%
COc1cccc(C=Nc2cccc3c(=O)[nH][nH]c(=O)c23)c1O | 0% | ? | -3% | 0.6µM* | 14% | 9%
CCC(OC(=O)C1=Cc2ccccc2OC1)C(=O)NCc1ccco1 (stereo unspecified) | -2% | -6% | -5% | 5% | 0% | /
O=C(N/N=C/c1cccs1)c1c[nH]c2ccccc12 | 2.8µM* | ? | 3.2µM* | 6µM* | 24% | 11µM*
CN(C)c1ccc(N=Nc2ccccc2C(=O)OCC(=O)Nc2ccccc2C(F)(F)F)cc1 | 24% | 7% | -1% | 9.5µM* | ? | 26%
CSc1ccc(C(=O)N2CCc3ccc(NC(=O)c4ccccn4)cc3C2)cc1 | ? | -34% | ? | 19µM* | -15% | /
Cn1c(=O)c2c(-c3ccc(Cl)cc3)ccnc2n(C)c1=O | / | / | / | 4% | / | -11%
COc1ccc(N2CCN(C(=O)c3cc4c(=O)n(Cc5cccs5)ccc4nc3C)CC2)cc1 | / | / | / | -7% | / | /
CCOC(=O)c1c(-c2cccs2)csc1NC(=O)c1ccncc1 | 3% | 1% | -1% | -1% | -4% | -11%
S=c1[nH]c2ccccc2s1 | / | / | / | / | / | -9%
Cn1c(C(=O)Nc2ccccc2)cc2sccc21 | ? | ? | ? | 13µM* | 24% | ?
Cn1c(C(=O)Nc2ccc3c(c2)OCO3)cc2sccc21 | 1.6µM* | ? | 1.4µM* | 3.4µM* | ? | 13µM*
Cc1cc(N2CCN(c3ccccc3)CC2)n2cc(-c3ccccc3)nc2n1 | 1% | -5% | 1% | 24µM* | 4% | -10%
COc1ccc(-c2nc3ccccc3n2OC(C)C(=O)O)cc1 (stereo unspecified) | 0% | ? | -2% | 11µM* | 16% | /
O=C(O)c1cccc(Nc2ccnc(Nc3cccc(C(=O)O)c3)n2)c1 | ? | ? | ? | 6µM* | 0% | /
COc1ccc(CC(=O)N/N=C/c2ccc(-c3cccc(C(=O)O)c3)o2)cc1OC | 1% | 15% | 12% | ? | 9% | /
COc1ccc(C(=O)Nc2cccc(NC(=O)c3cccs3)c2)cc1 | 19% | 0% | 18% | 9.5µM* | / | /
Cc1ccc(CN(C(=O)c2ccccc2F)c2ccccn2)o1 | / | / | / | -3% | / | /
